# Screening data from PubChem.
# Only some compounds are listed: those with a hit (about 21% of all), similar ones and a draw of the others.
# IL-1B inflam inh = inflammasome signaling inhibition, IL-1 beta readout | THP-1 LPS/ATP IL-1B secretion, AlphaLISA, 16 h; active compounds read low | AID 743279 | actives 4.7% (n = 360,000) | activity change, % at 57.5 µM; in the data active = activity change below about -50%; inconclusive = mostly about -30% to -49%
#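 THP-1 cells pretreated 1 hr with compounds (up to 57.5 uM final), then stimulated with LPS (250 ng/mL final) plus ATP (1.25 mM final); secreted IL-1B measured by AlphaLISA after 16 hr, decreased signal indicating inhibition.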
# ELG1 DNA repair = ELG1-dependent DNA repair inhibition. actives 2.3% (n = 330,000). HEK293T ELG1-luciferase reporter, luminescence, 16 h; DNA damage induced by 5-fluorouridine. Potency, µM (series often up to 46.1 µM), without a hit: top-dose activity change, negative = inhibition, usual class: inhibitors. AID 504467; note: potency is the fitted concentration of half-maximal effect; nearly all actives have a fitted effect of over 55% in size
#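 Overnight (16 hr) co-exposure of 2,000 cells/well to 5-fluorouridine and compound at 37 °C preceded detection. Luciferase was quantified via ONE-Glo luminescence; loss of signal denotes inhibition.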
# TDP1 cell CPT = growth inhibition of DT40 Tdp1-/-;hTDP1 cells with camptothecin (screen for TDP1 inhibitors); actives 12% (n = 420,000); Potency, µM (highest dose often 46.2 µM), for inactives: top-dose activity change, negative = growth inhibition, hits mostly inhibitors; chicken DT40 Tdp1-/-;hTDP1 cells + 20 nM CPT, ATP luminescence, 48 h; note: potency is the fitted concentration of half-maximal effect; nearly all actives have a fitted effect of over 55% in size
#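 Cell growth measured by CellTiter-Glo luminescence after a minimum 48 h, 37 C compound exposure with 20 nM CPT in Tdp1-knockout DT40 cells stably expressing hTDP1, seeded 400/well; qHTS titration format.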
# RORgamma inh = ROR gamma (mouse) transcription inhibition; P51450; actives 5.4% (n = 310,000); AID 2551; Potency, µM (titrated, usually from 53.6 µM), for inactives: top-dose activity change, negative = inhibition, actives largely listed as inhibitors; Drosophila S2 Gal4-RORgamma UAS-luciferase reporter, 20 h; note: potency is the fitted concentration of half-maximal effect; nearly all actives have a fitted effect of over 60% in size
# Target sequence (P51450 whole entry, looked up, the tested form may be a part): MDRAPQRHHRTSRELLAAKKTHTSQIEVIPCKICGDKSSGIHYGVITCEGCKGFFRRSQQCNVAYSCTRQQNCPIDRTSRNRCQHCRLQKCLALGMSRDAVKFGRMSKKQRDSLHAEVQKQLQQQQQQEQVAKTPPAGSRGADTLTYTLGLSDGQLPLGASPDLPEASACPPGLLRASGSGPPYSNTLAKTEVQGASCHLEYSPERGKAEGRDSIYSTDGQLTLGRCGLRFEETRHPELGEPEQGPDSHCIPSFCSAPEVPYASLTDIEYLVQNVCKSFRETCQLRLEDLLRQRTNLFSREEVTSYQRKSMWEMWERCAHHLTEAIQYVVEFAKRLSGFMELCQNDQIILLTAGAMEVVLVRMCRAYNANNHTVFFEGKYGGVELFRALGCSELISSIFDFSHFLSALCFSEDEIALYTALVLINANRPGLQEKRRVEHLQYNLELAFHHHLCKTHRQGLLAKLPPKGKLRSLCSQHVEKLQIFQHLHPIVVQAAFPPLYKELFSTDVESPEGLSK
#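 In this cell-based reporter format, copper sulfate (700 uM final) drives Gal4–ROR gamma fusion expression from a metallothionein promoter in Drosophila Schneider cells; compounds preincubated 1 hr, reporter read after 20 hr at ambient temperature.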
# Gal4-VP16 FLuc = counter-screen for ROR gamma inhibitors: Gal4-VP16 reporter; actives 3.5% (n = 310,000); Potency, µM (titrated, usually from 53.6 µM), for inactives: at the highest dose activity, negative = inhibition, hits mostly inhibitors; AID 2546; Drosophila S2 Gal4-VP16 UAS-luciferase, luminescence, 20 h;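 note: Gal4-VP16 expression switched on by copper sulfate through the metallothionein promoter; potency is the fitted concentration of half-maximal effect; nearly all actives have a fitted effect of over 50% in size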
# DT40 TDP1 no CPT = qHTS for Inhibitors of human tyrosyl-DNA phosphodiesterase 1 (TDP1): qHTS in cells in absence of CPT; DT40 Tdp1-/- hTDP1 cells, no CPT, ATP luminescence, 48 h; Potency, µM (doses to about 46.2 µM), for the others: at the highest dose activity change, negative = growth inhibition, usual class: inhibitors; actives 15% (n = 420,000); AID 686978, 2013; note: potency is the fitted concentration of half-maximal effect; nearly all actives have a fitted effect of over 55% in size
#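 A cellular qHTS used chicken DT40 cells lacking endogenous Tdp1 but carrying stably transfected human TDP1. Compounds were applied without camptothecin, and cell growth kinetics were judged by ATP-dependent luminescence after ≥48 hr.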
# The depositor's hits bear a star; i = inactive; ? = inconclusive; nt = no result shown; ! = repeats disagree; [ ] = another dose, or the depositor's remark. Unless noted, calls come from the whole dose curve; as a rule, active = well fitted curve in the direction sought with a large enough effect; inconclusive = small, poorly fitted or top-dose-only effect, or another doubt; inactive = no such curve, though single readings can be large; an effect the other way counts as inactive or inconclusive. % is set by controls: 0 for no effect and ±100 for the full control effect.
SMILES,IL-1B inflam inh,ELG1 DNA repair,TDP1 cell CPT,RORgamma inh,Gal4-VP16 FLuc,DT40 TDP1 no CPT
CCCC(CCC)C(=O)Nc1cccc(-c2nc3cccnc3s2)c1C,nt,nt,-8%,nt,nt,-14%
Cc1cc(C)cc(NS(=O)(=O)c2ccc3[nH]cc(C(=O)N(C)Cc4ccccc4)c(=O)c3c2)c1,nt,nt,0%,nt,nt,?
COc1ccc(Cl)cc1NC(=O)C1CCCN(c2ncnc3c2nc2n3CCCCC2)C1 (stereo not drawn),31,?,8.2µM*,-13%,5%,8.2µM*
O=C(NCCc1ccccc1)c1ccccc1NC(=O)C1CC=CCC1C(=O)O (stereo not drawn),32,?,15µM*,-15%,-3%,16µM*
O=C(O)C1CC=CCC1C(=O)Nc1ccc(Oc2ccc(Cl)cc2)cc1 (stereo not drawn),6,-18%,?,-5%,-21%,?
Cc1ccc(NC(=O)CNc2cccc(S(=O)(=O)N3CCOCC3)c2)cc1F,-10,?,?,nt,nt,?
COc1ccc(S(=O)(=O)Nc2ccc(O)c(Sc3ncn[nH]3)c2)cc1,1,-5%,?,-7%,6%,-17%
O=C(C[N+]1(CC#Cc2ccccc2)CCCCC1)c1ccccc1,-21,-27%,16µM*,1%,3%,21µM*
CC(C)(C)OC(=O)C(Cc1ccc(OC(C)(C)C)cc1)NC(=O)CNC(=O)OCc1ccccc1 (stereo not drawn),-71*,8.2µM*,16µM*,?,?,12µM*
Cc1ccc(S(=O)(=O)NC2CCCCC2)c(C)c1NS(C)(=O)=O,-8,-6%,-3%,-12%,1%,-14%
N#Cc1ccc(NC(=O)COC(=O)c2cccc(S(=O)(=O)N3CCCC3)c2)cc1,-16,nt,-10%,nt,nt,?
CCOC(=O)c1c(S(=O)(=O)NCC(=O)N(C)c2ccc(C)cc2)c(C)n(C)c1C,nt,nt,-26%,nt,nt,-14%
Cc1cccc(C(=O)N2CCN(c3ccc([N+](=O)[O-])c(NCc4ccco4)c3)CC2)c1,-8,?,?,?,1%,21µM*
CCOC(CCn1c(SCC(=O)Nc2cc(C)on2)nc2ccccc2c1=O)OCC,5,21µM*,?,-5%,1%,?
CC1ON=C(c2ccccn2)N(Cc2ccc(S(C)(=O)=O)cc2)C1=O (stereo not drawn),19,nt,-3%,nt,nt,3%
Cn1nc(CC(=O)Nc2ncc(Br)s2)c2ccccc2c1=O,15,0%,10µM*,?,1%,?
O=S(=O)(N/N=C/c1cccc(OC2CSC2)c1)c1ccccc1,4,5%,16µM*,20%,-14%,?
Cc1nn(-c2ccccc2)c2nc(N)c(C#N)c(-c3ccc(O)c(O)c3)c12,-7,-24%,?,6%,-14%,?
CS(=O)(=O)c1nc(S(=O)(=O)c2ccc(Cl)cc2)c(N2CCCCC2)s1,-63*,-23%,?,6%,-8%,-22%
COc1ccc(-c2cc(C(F)F)nn2-c2ccc(S(N)(=O)=O)cc2)cc1F,nt,nt,3%,-1%,7%,-8%
CN(CC(=O)Nc1c(Cl)cccc1Cl)C(=O)c1ccccc1-c1nc2ccccc2s1,-53*,?,-1%,nt,nt,?
Cc1cccc(N2CCN(S(=O)(=O)c3ccc4c(c3)CC(C)N4C(=O)C3CC3)CC2)c1C (stereo not drawn),-4,?,?,20%,-7%,23µM*
COc1ccc(-c2onc(C)c2-c2ccccc2)c(O)c1,-1,?,?,2%,1%,18µM*
CC(C)(C)c1ccc(OCc2ccc(C(=O)NN)o2)cc1,-11,?,?,-4%,?,?
CCCCCCCCCCn1c2c(c(=N)c3c1CCC3)CCC2,-96*,?,0.26µM*,8.9µM*,3.2µM*,0.029µM*
SMILES,IL-1B inflam inh,ELG1 DNA repair,TDP1 cell CPT,RORgamma inh,Gal4-VP16 FLuc,DT40 TDP1 no CPT
CN1CC2=Cc3ccccc3OC23Oc2ccccc2C=C3C1,-117*,-13%,?,-42%,6%,?
Cc1ccc(Cl)c(NC(=O)COC(=O)c2cc[n+]([O-])cc2)c1Cl,-9,14%,1%,nt,nt,-2%
O=C(NCC1CCC2(CCN(Cc3cccc4ncccc34)CC2)O1)c1ccccc1 (stereo not drawn),nt,nt,-17%[9.04 µM],nt,nt,-18%
COc1cccc(C(C(=O)NC(C)(C)C)N(CCc2ccccc2)C(=O)CCC(=O)Nc2cc(C)on2)c1OC (stereo not drawn),0,3%,?,43%,-9%,?
CCCOc1cccc(NC(=O)c2cc(C)oc2C)c1,-14,-23%,26µM*,18%,2%,16µM*
Cc1cc(Cl)ccc1NC(=O)C1CCN(S(=O)(=O)c2ccc3[nH]c(=O)ccc3c2)CC1,nt,nt,-28%,nt,nt,-11%
N=C1/C(=C/c2cccs2)C(=O)N=C2SN=C(SCc3ccccc3)N12,16,?,-13%,41%,18%,-29%
Cc1cc(C)cc(NCc2ccncc2)c1,10,-2%,-1%,-4%,-4%,2%
COc1ccc(-n2ncc3c2CC(C)(C)CC3NC(=O)c2c(C)cc(=O)oc2C)cc1 (stereo not drawn),-2,12%,26µM*,1%,-9%,?
O=C(CCc1ccccc1)NC1CCS(=O)(=O)C1 (stereo not drawn),-4,7%,11%,nt,nt,17%
COC(=O)NC(c1ccccc1)C1(C(=O)OC)C(=O)Cc2ccccc21 (stereo not drawn),nt,nt,nt,19%,4%,nt
C#CCn1cc(/C=N/Nc2nc3ccccc3[nH]2)c2ccccc21,-92*,?,?,16µM*,?,?
Brc1ccc(C=Nc2ccc(Nc3ccccc3)cc2)s1,-11,?,?,?,-7%,16µM*
COC(=O)c1ccccc1NC(=O)c1cc(=O)c2ccc(C)c(C)c2o1,nt,nt,-15%,nt,nt,-8%
O=C(Nc1cccc(-n2cccn2)c1)C1CCCN(Cc2ccc(C#CCCO)cc2)C1 (stereo not drawn),i,?,?,-7%,-19%,21µM*
